# Reference: PubChem BioAssay (NCATS)
# Records with an inconclusive call do not appear. Entries that show only a call come without a potency. Calls of active or inactive are those of the source. Unless noted, calls come from the whole dose curve; as a rule, active = well fitted curve in the direction sought with a large enough effect; inconclusive = small, poorly fitted or top-dose-only effect, or another doubt; inactive = no such curve, though single readings can be large; an effect the other way counts as inactive or inconclusive.
# How the values were obtained:
# [1] = molecular target: Calcium and integrin-binding protein 1 (Homo sapiens) (UniProt Q99828); experiment: Primary qHTS for Identification of Calcium Integrin Binding Protein 1 (CIB1) Competitor (AID 1508620);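 note: GST tagged CIB1 binding a fluorescein labelled alphaIIb integrin peptide tracer; top concentration of the series differs between compounds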
# Outline: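 Fluorescence polarization competition: GST-tagged CIB1 (1 uM final) preincubated with compound 15 min at room temperature, then FITC-labelled alphaIIb peptide (100 nM final) added. After 15 min at room temperature, polarization read at Ex 480/Em 540.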
# [2] = molecular target: Protein phosphatase 1D (Homo sapiens) (UniProt O15297); experiment: Rhodamine-PBP qHTS Assay for Modulators of WT P53-Induced Phosphatase 1 (WIP1) (AID 1347425)
# Outline: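 The read-out is the change in Rhodamine-PBP fluorescence (f1 - f0, ex 525/em 598 nm) as Pi is released, read each minute for 11 min. Final reaction: 5 nM WIP1, 10 uM phosphopeptide VEPPL-pS-QETFS, 10 uM Rh-PBP, 50 mM Tris-HCl pH 7.5, 30 mM MgCl2. Compound was preincubated with enzyme for 1 hour at room temperature.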
# [3] = Primary qHTS for inhibitors of La Crosse Virus (LACV) - induced cell death in SH-SY5Y cells (AID 1508616);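 note: top concentration of the series differs between compounds; higher means more rescue of cells from virus-induced death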
# Outline: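 Screening measures cell viability in LACV-infected SH-SY5Y cultures. Compound was added before virus (0.01 MOI), and ATP was detected by luminescence 6 days later.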
# [4] = Primary qHTS for small molecule stabilizers of the endoplasmic reticulum resident proteome: Secreted ER Calcium Modulated Protein (SERCaMP) assay (AID 1508630)
# Outline: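 The SH-SY5Y reporter protocol was run at 3 concentrations up to 38.3 uM (primary) or 11 concentrations (follow-up): 16 h compound, 100 nM thapsigargin for 4 h, then extracellular luciferase luminescence.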
# [5] = A High-Content qHTS Against Drug Library for the Identification of Small Molecules that Inhibit DYT1 Early Onset Primary Dystonia-Associated Cell Pathology (AID 1645839; calls by dose curve; note: series mostly up to about 46 µM)
# Outline: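 Cells were seeded and left for 24 h, then dosed with compound alongside tetracycline induction of mutant EGFP-TorsinA. They were incubated for 48 h, fixed in 4% paraformaldehyde, permeabilized and imaged for mislocalization (%pathology) and cell count.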
# [6] = Validation qHTS assay for inhibitors of Activation Induced Cytidine Deaminase (AID): UDG Counterscreen signal (AID 1347427)
# Outline: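 Fluorescence at 560 nm excitation, 665 nm emission reports UDG signal after 250 mM NaOH (2x) addition and 30 min. Enzymes (AID 1 uM, UDG 2 U/mL, at 4/3x) preincubated 10 min with compound, then 4 h with 4x 250 nM DJC20/DJC23 substrate at room temperature.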
# [7] = molecular target: Single-stranded DNA cytosine deaminase (Homo sapiens) (UniProt Q9GZX7); experiment: Validation qHTS assay for inhibitors of Activation Induced Cytidine Deaminase (AID): AID signal (AID 1347429)
# Outline: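 Compounds (up to 114 uM final) are tested against AID plus UDG using DJC20/DJC23 FRET substrate. Reactions incubate 4 hr at room temperature, receive NaOH for 30 min, and are read at Ex 540/Em 590 nm.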
# [8] = molecular target: Cytochrome P450 2D6 (Homo sapiens) (UniProt P10635); experiment: Cytochrome P450 family 2 subfamily D member 6 (CYP2D6) small molecule antagonists: luciferase biochemical (cell-free) qHTS assay (AID 1645840; active = well fitted curve in the direction sought with a large enough effect in the repeat runs; an effect the other way counts as inactive or inconclusive; note: series mostly up to about 57 µM; nearly all actives have a fitted effect of over 55% in size)
# Outline: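 P450-Glo CYP2D6 system: proluciferin substrate converted by enzyme to luciferin, read by luminescence proportional to activity. Enzyme-substrate mix with compound 10 min at room temperature, then NADPH regeneration 1 h before detection reagent.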
# Sequence of Calcium and integrin-binding protein 1 (Homo sapiens) (Q99828 whole entry, looked up): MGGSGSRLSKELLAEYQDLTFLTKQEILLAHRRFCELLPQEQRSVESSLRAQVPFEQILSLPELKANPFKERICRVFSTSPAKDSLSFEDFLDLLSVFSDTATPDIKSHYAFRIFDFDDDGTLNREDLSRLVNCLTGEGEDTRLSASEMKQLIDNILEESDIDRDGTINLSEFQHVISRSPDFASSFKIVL
# Sequence of Protein phosphatase 1D (Homo sapiens) (O15297 whole entry, looked up): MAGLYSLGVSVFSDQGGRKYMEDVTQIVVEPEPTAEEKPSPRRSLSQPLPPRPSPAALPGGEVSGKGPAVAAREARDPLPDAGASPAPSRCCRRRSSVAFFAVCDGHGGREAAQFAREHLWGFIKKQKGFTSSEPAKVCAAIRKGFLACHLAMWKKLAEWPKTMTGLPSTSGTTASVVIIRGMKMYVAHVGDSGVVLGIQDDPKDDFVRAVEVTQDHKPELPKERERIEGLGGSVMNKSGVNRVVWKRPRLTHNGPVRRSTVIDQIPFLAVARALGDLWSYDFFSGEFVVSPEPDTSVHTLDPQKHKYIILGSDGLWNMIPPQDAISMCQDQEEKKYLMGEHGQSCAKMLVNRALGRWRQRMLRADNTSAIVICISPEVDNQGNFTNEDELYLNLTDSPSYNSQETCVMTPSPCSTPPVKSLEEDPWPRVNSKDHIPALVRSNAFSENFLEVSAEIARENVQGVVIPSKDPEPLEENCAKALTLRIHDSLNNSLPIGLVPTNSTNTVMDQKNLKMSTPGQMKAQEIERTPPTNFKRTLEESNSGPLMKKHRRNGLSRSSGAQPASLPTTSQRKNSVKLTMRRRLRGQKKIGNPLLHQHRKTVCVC
# Sequence of Cytochrome P450 2D6 (Homo sapiens) (P10635 whole entry, looked up): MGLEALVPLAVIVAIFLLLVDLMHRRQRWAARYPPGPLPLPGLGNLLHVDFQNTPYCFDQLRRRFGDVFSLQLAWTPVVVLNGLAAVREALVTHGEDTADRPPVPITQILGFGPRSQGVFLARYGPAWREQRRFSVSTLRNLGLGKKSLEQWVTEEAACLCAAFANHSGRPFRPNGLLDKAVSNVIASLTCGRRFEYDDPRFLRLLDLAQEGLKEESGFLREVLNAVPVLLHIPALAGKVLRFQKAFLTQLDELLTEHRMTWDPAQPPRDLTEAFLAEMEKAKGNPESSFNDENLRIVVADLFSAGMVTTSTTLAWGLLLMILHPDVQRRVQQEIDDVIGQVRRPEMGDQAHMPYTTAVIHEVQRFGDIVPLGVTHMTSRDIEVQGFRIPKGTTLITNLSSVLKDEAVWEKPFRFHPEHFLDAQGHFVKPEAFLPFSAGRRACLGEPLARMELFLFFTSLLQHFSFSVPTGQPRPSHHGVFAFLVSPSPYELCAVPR
# Sequence of Single-stranded DNA cytosine deaminase (Homo sapiens) (Q9GZX7 whole entry, looked up): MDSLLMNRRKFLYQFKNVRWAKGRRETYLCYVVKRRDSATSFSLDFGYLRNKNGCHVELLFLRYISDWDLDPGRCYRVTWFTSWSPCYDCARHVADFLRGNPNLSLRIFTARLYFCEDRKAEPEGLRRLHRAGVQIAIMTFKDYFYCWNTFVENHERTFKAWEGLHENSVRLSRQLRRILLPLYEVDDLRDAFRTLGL
compound,measurement,setting,value
OC[C@@H](O)[C@@H](O)[C@H](O)[C@@H](O)CO,Potency,[1],inactive
O=S(=O)(O)CCSSCCS(=O)(=O)O,Potency,[1],inactive
CCCCC(=O)O[C@]1(C(=O)CO)[C@@H](C)C[C@H]2[C@@H]3CCC4=CC(=O)C=C[C@]4(C)[C@@]3(F)[C@@H](O)C[C@@]21C,outcome,[2],inactive
same,outcome,[3],inactive
same,Potency,[1],inactive
same,outcome,[4],inactive
same,outcome,[5],inactive
COc1ccc2cc([S+]([O-])Cc3ncc(C)c(OC)c3C)nc2c1,outcome,[6],inactive
same,outcome,[7],inactive
same,outcome,[3],inactive
same,Potency,[1],inactive
O=C(O)C=Cc1ccc(Cn2ccnc2)cc1,Potency,[1],inactive
Cn1cc(C2=C(c3c4n(c5ccccc35)CCC(CN)C4)C(=O)NC2=O)c2ccccc21 (stereo not drawn),Potency,[1],inactive
CN(N=O)C(=O)N[C@H]1C(O)OC(CO)[C@@H](O)[C@H]1O (stereo partly drawn),Potency,[1],inactive
NS(=O)(=O)OC[C@@H]1C[C@@H](n2ccc3c(N[C@H]4CCc5ccccc54)ncnc32)C[C@H]1O,Potency,[1],inactive
CC[C@H]1OC(=O)[C@H](C)[C@@H](O[C@H]2C[C@@](C)(OC)[C@@H](O)[C@H](C)O2)[C@H](C)[C@@H](O[C@@H]2O[C@@H](C)C[C@H](N(C)C)[C@@H]2O)[C@](C)(O)C[C@@H](C)C(=O)[C@H](C)[C@@H](O)[C@]1(C)O,Potency,[1],inactive
NC(=O)Nc1sc(-c2ccc(F)cc2)cc1C(N)=O,Potency,[1],inactive
C=CC(=O)N1CCc2ccc(-n3c(=O)ccc4cnc5ccc(-c6cnn(C)c6)cc5c43)cc21,Potency,[1],inactive
Nc1ccn(C2CO[C@H](CO)O2)c(=O)n1 (stereo partly drawn),outcome,[2],inactive
same,outcome,[3],inactive
same,outcome,[5],inactive
same,Potency,[8],inactive
C=CC(=O)Nc1cccc(Nc2nc(NC3CCC(N(C)C)CC3)nc3c2ncn3C(C)C)c1 (stereo not drawn),Potency,[1],inactive
